From PubChem BioAssay
Records with an inconclusive call do not appear. Activity calls are given as the source filed them.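 How the source made its calls, unless noted: active means normalized viability below 100% at a tested concentration; inactive means the rest.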

How the values were obtained:
[1] = growth inhibition of DIPG glioma cells, dose response, cell-based, SU-DIPG-XVII, MIPE5.0, CellTiter-Glo, qHTS (AID 1347060; cut-off not given, nearly all actives have AC50 up to about 26 µM;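 further: cells exposed to compound for 48 hours before viability readout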); conditions: SU-DIPG-XVII viability, CellTiter-Glo ATP luminescence
[2] = growth inhibition of DIPG glioma cells, dose response, cell-based, SU-DIPG-XIII, MIPE4.0, CellTiter-Glo, qHTS (AID 1347061; cut-off not given, nearly all actives have AC50 up to about 37 µM;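 further: cells exposed to compound for 48 hours before readout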); conditions: SU-DIPG-XIII viability, CellTiter-Glo ATP luminescence
[3] = growth inhibition of DIPG glioma cells, dose response, cell-based, JHH-DIPG-1, MIPE4.0, CellTiter-Glo, qHTS (AID 1347062; cut-off not given, nearly all actives have AC50 up to about 27 µM;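 further: cells exposed to compound for two days before readout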); conditions: JHH-DIPG-1 viability, CellTiter-Glo ATP luminescence
[4] = growth inhibition of DIPG glioma cells, dose response, cell-based, SU-DIPG-IV, MIPE4.0, CellTiter-Glo, qHTS (AID 1347063; cut-off not given, nearly all actives have AC50 up to about 30 µM;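 further: compound exposure lasted 48 hours before the viability readout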); conditions: SU-DIPG-IV viability, CellTiter-Glo ATP luminescence
[5] = growth inhibition of DIPG glioma cells, dose response, cell-based, SU-DIPG-XIII, MIPE5.0, CellTiter-Glo, qHTS (AID 1347064; cut-off not given, nearly all actives have AC50 up to about 23 µM;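 further: cells exposed to compound for 48 hours before the viability read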); conditions: SU-DIPG-XIII viability, CellTiter-Glo ATP luminescence
[6] = viability loss in pontine glioma line – cell-based, SU-DIPG-XXV, MIPE5.0, CellTiter-Glo, qHTS, dose response (AID 1347065; cut-off not given, nearly all actives have AC50 up to about 26 µM;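 further: cells exposed to compound for 48 hours before ATP readout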); conditions: CellTiter-Glo ATP luminescence
[7] = SU-DIPG-VI glioma cell viability, MIPE4.0 library, CellTiter-Glo luminescence, qHTS (AID 1347066; cut-off not given, nearly all actives have AC50 up to about 30 µM;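 further: cells exposed to compound for 48 hours before readout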); conditions: CellTiter-Glo ATP luminescence
[8] = JHH-DIPG-1 glioma cell viability, MIPE5.0 library, CellTiter-Glo luminescence, qHTS (AID 1347067; cut-off not given, nearly all actives have AC50 up to about 26 µM;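 further: cells exposed to compound for 48 hours before readout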); conditions: JHH-DIPG-1 glioma viability, CellTiter-Glo ATP luminescence
[9] = SU-DIPG-XXV glioma cell viability, MIPE5.0 library, qHTS (AID 1347068; cut-off not given, nearly all actives have IC50 up to about 30 µM;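 further: cells exposed to compound for 48 hours before viability readout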)
[10] = sensitizers of A549 cells to miR-34 induction, primary screen, imaging, A549 dox-inducible miR-34, nuclei and caspase counts (AID 1347080;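 active means compounds whose cell count with miR-34 switched on is under 0.7 times the count with it off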); conditions: A549 miR-34 inducible, Hoechst nuclei count, 48 h
[11] = modifiers of HSF1 nuclear foci, imaging, Selleck Cancer Library (AID 1347162; in the data active means plate-normalised HSF1 focus index below about 0.46); conditions: human cells, at 10 µM; SSMD: measured here: HSF1 foci SSMD mean; cell count: measured here: cell number; plate-normalised HSF1 focus index: stronger effect = lower value
[12] = survival rescue of mitochondrial mutant cells in low glucose, primary screen, MELAS cybrids, Rieske KO mouse fibroblasts, CellTiter-Glo (AID 1508586;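 active means mean z-score across replicates of 1.96 or higher in either the MELAS or the Rieske mutant cell line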;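 further: z relative to plate mean and SD of compound and empty wells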)
[13] = ovarian cancer cell viability with rucaparib, profiling panel, oncology-focused library, rucaparib conditional (AID 1508598); conditions: patient-derived ovarian cancer cells, CellTiter-Glo viability, 144 h, stronger effect = lower value
[14] = LFS_MB_P medulloblastoma growth inhibition, cell-based, chromothripsis tumors, cisplatin or BGB combos (AID 1671449; in the data active means inhibition above about 80%;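 further: cells exposed for 96 hours; 0% = vehicle DMSO and 100% = killing by high DMSO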); conditions: LFS_MB_P medulloblastoma cells
[15] = HDN33 neuroblastoma growth inhibition, cell-based, chromothripsis tumors, cisplatin or BGB combos (AID 1671450; in the data active means inhibition above about 80%;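 further: cells exposed to compound for four days; 0% = vehicle DMSO and 100% = cell killing by high DMSO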); conditions: HDN33 neuroblastoma cells, stronger effect = higher value
[16] = ICB984 medulloblastoma cell growth inhibition, synergistic combos for chromothripsis tumors, cisplatin or BGB combos (AID 1671451; call rule not given here;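 further: cells exposed for 96 hours before readout; 0% = vehicle DMSO and 100% = killing by high DMSO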); conditions: ICB984 medulloblastoma cells, drug combinations, stronger effect = higher value
[17] = HTB85 osteosarcoma cell growth inhibition, synergistic combos for chromothripsis tumors, BGB or cisplatin IC20 combos (AID 1671453; in the data active means inhibition above about 80%;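 further: cells exposed for 96 hours before readout; 0% = vehicle DMSO and 100% = high DMSO killing control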); conditions: HTB85 osteosarcoma cells, drug combinations, stronger effect = higher value
[18] = at 0.000305 µM, OCI-C5x cells, with rucaparib 10 µM, 100% = cells with rucaparib alone
[19] = at 0.000305 µM, OCI-C5x cells, without rucaparib
[20] = at 0.000305 µM, OCI-P5x cells, with rucaparib 20 µM, 100% = cells with rucaparib alone
[21] = at 0.000305 µM, OCI-P5x cells, without rucaparib
[22] = at 0.00122 µM, OCI-C5x cells, with rucaparib 10 µM, 100% = cells with rucaparib alone
[23] = at 0.00122 µM, OCI-C5x cells, without rucaparib
[24] = at 0.00122 µM, OCI-P5x cells, with rucaparib 20 µM, 100% = cells with rucaparib alone
[25] = at 0.00122 µM, OCI-P5x cells, without rucaparib
[26] = at 0.00488 µM, OCI-C5x cells, with rucaparib 10 µM, 100% = cells with rucaparib alone
[27] = at 0.00488 µM, OCI-C5x cells, without rucaparib
[28] = at 0.00488 µM, OCI-P5x cells, with rucaparib 20 µM, 100% = cells with rucaparib alone
[29] = at 0.00488 µM, OCI-P5x cells, without rucaparib
[30] = at 0.0195 µM, OCI-C5x cells, with rucaparib 10 µM, 100% = cells with rucaparib alone
[31] = at 0.0195 µM, OCI-C5x cells, without rucaparib
[32] = at 0.0195 µM, OCI-P5x cells, with rucaparib 20 µM, 100% = cells with rucaparib alone
[33] = at 0.0195 µM, OCI-P5x cells, without rucaparib
[34] = at 0.0781 µM, OCI-C5x cells, with rucaparib 10 µM, 100% = cells with rucaparib alone
[35] = at 0.0781 µM, OCI-C5x cells, without rucaparib

Nc1ccc(-c2ccc3ncc4ccc(=O)n(-c5cccc(C(F)(F)F)c5)c4c3c2)cn1
59.9%: inhibition ([14]; measured here: combination with BGB IC40, at 0.005 µM)
1.14: fold change ([10]; measured here: relative caspase fold change +Dox/-Dox)
active: AC50 [1] 0.0934 µM | AC50 [2] 0.132 µM | AC50 [3] 0.0743 µM | AC50 [4] 0.0332 µM | AC50 [5] 0.0235 µM | AC50 [6] 0.0209 µM | AC50 [7] 0.187 µM | AC50 [8] 0.166 µM | IC50 [9] 0.235 µM | z-score ([12]; MELAS cybrid survival, CellTiter-Glo 48 h, stronger effect = higher value) 3.27 | viability [13, 20] 87.4% | viability [13, 21] 87.8% | viability [13, 24] 89.2% | viability [13, 25] 90.5% | viability [13, 27] 83.6% | viability [13, 28] 79.7% | viability [13, 29] 60.8% | viability [13, 31] 72% | viability [13, 32] 70.7% | viability [13, 33] 49.8% | viability [13, 35] 92.2% | viability ([13]; at 0.0781 µM, OCI-P5x cells, with rucaparib 20 µM, 100% = cells with rucaparib alone) 77.9% | viability ([13]; at 0.0781 µM, OCI-P5x cells, without rucaparib) 63.5% | viability ([13]; at 0.313 µM, OCI-C5x cells, without rucaparib) 89.4% | viability ([13]; at 0.313 µM, OCI-P5x cells, with rucaparib 20 µM, 100% = cells with rucaparib alone) 73.5% | viability ([13]; at 0.313 µM, OCI-P5x cells, without rucaparib) 65.9% | viability ([13]; at 1.25 µM, OCI-C5x cells, with rucaparib 10 µM, 100% = cells with rucaparib alone) 62.2% | viability ([13]; at 1.25 µM, OCI-C5x cells, without rucaparib) 70.5% | viability ([13]; at 1.25 µM, OCI-P5x cells, with rucaparib 20 µM, 100% = cells with rucaparib alone) 67.9% | viability ([13]; at 1.25 µM, OCI-P5x cells, without rucaparib) 54.1% | viability ([13]; at 5 µM, OCI-C5x cells, with rucaparib 10 µM, 100% = cells with rucaparib alone) 33.1% | viability ([13]; at 5 µM, OCI-C5x cells, without rucaparib) 29.5% | viability ([13]; at 5 µM, OCI-P5x cells, with rucaparib 20 µM, 100% = cells with rucaparib alone) 10.8% | viability ([13]; at 5 µM, OCI-P5x cells, without rucaparib) 14.6%
94.9%: inhibition ([17]; measured here: with cisplatin IC20, at 5 µM)
-36.1%: inhibition ([14]; measured here: combination with BGB IC40, at 0.05 µM)
14.7%: inhibition ([15]; measured here: with BGB IC20 combination, at 0.5 µM)
3.19%: inhibition ([14]; measured here: combination with cisplatin, at 0.5 µM, stronger effect = higher value)
35.5%: inhibition ([17]; measured here: with BGB IC20, at 0.5 µM)
89.3%: inhibition ([15]; BGB combo, at 5 µM)
93.5%: inhibition ([15]; cisplatin combo, at 5 µM)
91.8%: inhibition ([15]; single agent, at 5 µM)
43.5%: inhibition ([15]; measured here: with cisplatin IC20 combination, at 0.5 µM)
-0.678: z-score ([12]; Rieske KO mouse fibroblast survival, CellTiter-Glo 72 h)
6780: cell count [11]
-13.5%: inhibition ([16]; cisplatin combo, at 0.5 µM)
1410: cell count ([10]; measured here: total cells without miR-34 induction)
78%: inhibition ([17]; measured here: with BGB IC20, at 5 µM)
-13.1%: inhibition ([16]; cisplatin combo, at 5 µM)
92.6%: inhibition ([14]; measured here: combination with cisplatin, at 5 µM, stronger effect = higher value)
18.5%: inhibition ([16]; BGB IC20 combo, at 0.005 µM)
inactive: fold change ([10]; stronger effect = lower value, cell number ratio, induced over uninduced) 1 | plate-normalised HSF1 focus index [11] 1.15 | viability [13, 18] 117% | viability [13, 19] 112% | viability [13, 22] 107% | viability [13, 23] 119% | viability [13, 26] 118% | viability [13, 30] 113% | viability [13, 34] 109% | viability ([13]; at 0.313 µM, OCI-C5x cells, with rucaparib 10 µM, 100% = cells with rucaparib alone) 109% | inhibition ([14]; at 0.5 µM, stronger effect = higher value) 5.33% | inhibition ([15]; at 0.5 µM) 32.1% | inhibition ([16]; at 0.5 µM) -14.5% | inhibition ([17]; at 0.5 µM) 27.1%
79.9%: inhibition ([16]; cisplatin combo, at 0.05 µM)
80.5%: inhibition ([16]; BGB IC40 combo, at 0.05 µM)
79.3%: inhibition ([17]; single agent, at 5 µM)
-20%: inhibition ([14]; measured here: combination with BGB IC20, at 0.005 µM)
2.81: SSMD [11]
-7.65%: inhibition ([16]; measured here: 5 uM single agent, at 5 µM)
1420: cell count ([10]; measured here: total cells with miR-34 induction, stronger effect = lower value)
16.8%: inhibition ([17]; measured here: with cisplatin IC20, at 0.5 µM)
13.6%: inhibition ([16]; BGB IC40 combo, at 0.005 µM)

CCC[C@H](NC(=O)/C(C#N)=C/c1cccc(Br)n1)c1ccccc1
-18.6: SSMD [11]
6540: cell count [11]
inactive: viability [13, 18] 119% | viability [13, 19] 122% | viability [13, 21] 113% | viability [13, 22] 114% | viability [13, 23] 137% | viability [13, 25] 111% | viability [13, 26] 121% | viability [13, 27] 137% | viability [13, 29] 114% | viability [13, 30] 111% | viability [13, 31] 135% | viability [13, 32] 104% | viability [13, 33] 110% | viability [13, 34] 108% | viability [13, 35] 128%
active: AC50 [1] 3.32 µM | AC50 [2] 26.4 µM | AC50 [3] 3.32 µM | AC50 [4] 2.35 µM | AC50 [5] 3.32 µM | AC50 [6] 2.63 µM | AC50 [7] 9.35 µM | AC50 [8] 4.68 µM | IC50 [9] 16.6 µM | plate-normalised HSF1 focus index [11] 0.0433 | viability [13, 20] 94.8% | viability [13, 24] 95.1% | viability [13, 28] 98.7%
